Laboratory results: PubChem BioAssay AID540356 (Broad Institute, 2011)
About 360 (14%) of roughly 2,500 compounds were called active.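 Rule for the calls: active = signal-lowering compounds whose fitted half-maximal concentration AC50 is no higher than ten times their top tested concentration; inconclusive = flat curve with 30 to 70% inhibition, or poor fit; inactive = flat within 30%, signal increase, or AC50 above limit.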 Not all results are given here.

Test: HRP/luminol detection interference without ALR, dose response, artefact control for ALR inhibitor project, biochemical, luminescence, no ALR or DTT, cherry-pick (AID 540356)
Settings: HRP/H2O2 luminol luminescence counterscreen; series mostly up to 10 µM

Structure (SMILES)	AC50
COc1ccc(C)cc1NC(=O)c1cc2c(CO)cnc(C)c2oc1=N	inactive
COC(=O)/C=C/S(=O)(=O)c1ccc(NC(C)=O)cc1	inactive
Cc1c(Cl)c(-c2n[nH]c(=S)n2-c2ccccc2)nn1C	inactive
CC(C)NS(=O)(=O)c1ccc2c(c1)NCC2	inactive
COc1ccc(NC2CCCN(C(=O)c3cn(C)c4ccccc34)C2)cc1 (stereo unspecified)	inactive
Cc1ccc(Nc2nc(-c3ccc(O)cc3O)cs2)nc1	inactive
O=C(NCC(=O)N1CCN(c2ccccc2O)CC1)c1cccs1	inactive
COc1ccc(-c2cn[nH]c2N)c(OC)c1	7 µM (active)
CN(C)c1ccc(CNS(=O)(=O)c2ccc3c(c2)NC(=O)CS3)cc1	inactive
CCCCC(NC(=O)Cc1c(C)c2cc3c(C)c(C)oc3c(C)c2oc1=O)C(=O)O (stereo unspecified)	inactive
COc1cc(/C(C)=N/NC(=O)Cc2c(C)[nH][nH]c2=O)ccc1O	5.67 µM (active)
CN=c1scc(-c2ccccc2F)n1/N=C(\C)c1cccnc1	inactive
COc1cc(/C=C2\CCCc3c2nc2ccccc2c3C(=O)O)cc(Br)c1O	inactive
COc1ccc(NC2c3ccccc3C(=O)N2c2cccnc2)cc1Cl (stereo unspecified)	inactive
O=C(N/N=C/c1ccncc1)c1cccc(N/N=C/c2ccncc2)c1	inactive
CCn1c(-c2ccc(N)cc2)nc2ccccc21	inactive
CCN(CC)c1ccc(CNc2ccc3c(c2)ncn3CC)cc1	inactive
CCN(CCCNC(=O)CN(C)S(=O)(=O)c1cccc2nsnc12)c1cccc(C)c1	inactive
Cc1cccc(C2CN(C)CCc3c2cc(O)c(O)c3Cl)c1 (stereo unspecified)	8.78 µM (active)
CCN(CC)c1ccc(/C=N/NC(=O)c2cccc(N3CCCC3=O)c2)cc1	inactive
Oc1ccccc1-c1n[nH]c(=S)n1Cc1ccco1	inactive
COc1cc(OC)cc(-c2cn[nH]c2N)c1	inactive
Oc1cccc(Nc2c3ccccc3nc3ccccc23)c1	inactive
Oc1cc(O)cc(/C=C/c2ccc(O)c(O)c2)c1	5.21 µM (active)
Nc1cccc(-c2cn3cccnc3n2)c1	4.52 µM (active)

Structure (SMILES)	AC50
Cn1c(CSCc2ccc(Cl)cc2)n[nH]c1=S	inactive
COc1ccc(N2CCN(C(=O)c3ccc(SC)cc3OC)CC2)cc1	inactive
COc1cc(/C=N/NC(=O)c2ccc(CSc3nncn3C)cc2)cc(OC)c1O	inactive
CCc1c(C)c2cc(Cl)c(O)c(CN3CCCCC3)c2oc1=O	inactive
CC(C)(C)c1cc(-c2n[nH]c(=S)n2-c2ccccc2F)n[nH]1	inactive
COc1cc(/C=C/c2ccc(O)cc2)cc(OC)c1	inactive
COc1ccc(C2=CSC3=NNC4(CCCCC4)NN23)cc1	inactive
CC(=O)NC(c1cc(Cl)c2ccccc2c1O)C(C)C (stereo unspecified)	inactive
COc1cccc(N2CCN(CC(=O)NC(C)c3ccccc3)CC2)c1 (stereo unspecified)	inactive
CCN(CCCNS(=O)(=O)c1ccc2c(c1)CCN2C(C)=O)c1cccc(C)c1	inactive
CN(C)S(=O)(=O)c1cccc(-c2cn3cccnc3n2)c1	inactive
FC(F)(F)c1ccc(-c2nc(=S)[nH][nH]2)cc1	inactive
CCS(=O)(=O)N1Cc2ccccc2CC1C(=O)N1CCN(c2ccccc2)CC1 (stereo unspecified)	inactive
Cc1[nH]c2ccccc2c1N=Nc1cccc(C(=O)O)c1	inactive
Cc1cc(C)c(S(=O)(=O)Nc2ccc(O)cc2)c(C)c1	9.93 µM (active)
CC1(C)Nc2ccccc2N(CC(=O)N2CCCCC2)C1=O	inactive
O=C(O)C(c1ccccc1)N1C(=O)/C(=C\c2ccc(-c3cccc(Cl)c3)o2)SC1=S (stereo unspecified)	inactive
COc1ccc(Br)cc1C(=O)Nc1ccc(O)cc1	inactive
N#CCC(=O)Nc1ccc(C(=O)NCc2cccc(Cl)c2)cc1	inactive
O=Cc1ccc(O)c(O)c1	inactive
N#Cc1cnn(-c2ccccc2)c1NC(=O)CN1CCN(c2ccccc2)CC1	inactive
O=C1N/C(=N\S(=O)(=O)Cc2ccccc2)S/C1=C/c1cc([N+](=O)[O-])ccc1O	inactive
O=C(NN=C1CCC(=NNC(=O)c2cccnc2)CC1)c1cccnc1	8.24 µM (active)
Cc1cc(C(=O)Nc2nnc(-c3ccccc3)s2)no1	inactive
COc1ccc(CC(=O)N2CCN=C2SCc2cccc([N+](=O)[O-])c2)cc1	inactive

Structure (SMILES)	AC50
S=c1[nH]nc(-c2ccco2)n1C1CCCCC1	inactive
O=S(=O)(c1ccc2ccccc2c1)N1CCN=C1SCc1cccnc1	inactive
ClCc1csc(-c2ccc(Cl)cc2)n1	inactive
CC(=NC1CCCC1)c1c(C)[nH]n(-c2nc3ccccc3s2)c1=O	inactive
Cc1cccnc1Nc1nc(-c2ccc(O)cc2O)cs1	inactive
COc1ccccc1-c1cc(-c2ccc(O)cc2)nc(N)c1C#N	inactive
COc1cccc(OC)c1C(=O)N1CCN=C1SCc1cccnc1	inactive
COc1cc(/C=N/NC(=O)c2cccc([N+](=O)[O-])c2)cc(OC)c1O	inactive
CC[C@@H](C)[C@H](NC(=O)Cc1c(C)c2cc3c(C)coc3c(C)c2oc1=O)C(=O)O	inactive
CCN(CC)c1ccc(NC(=O)c2ccc(Br)o2)c(C)c1	inactive
CCN(CC)c1ccc(C(=O)N/N=C(\C)c2ccc(O)cc2)cc1	inactive
Cn1c(=O)c2c(nc(N/N=C/c3ccncc3)n2Cc2ccccc2)n(C)c1=O	inactive
CNc1nnc(-c2cccc(N(C)C)c2)s1	1.05 µM (active)
O=C(C1CCCC1)N1CCCC(Nc2ccccc2)C1 (stereo unspecified)	inactive
CN(C)S(=O)(=O)c1ccc(-c2cn3ccccc3n2)cc1	inactive
CC(=O)N1CCN(C(=S)c2ccc(N(C)C)cc2)CC1	inactive
CCN(CC)c1ccc(CN2CCCCCC2)cc1	inactive
O=C(C[n+]1ccccc1)N/N=C/c1ccc(O)cc1	6.56 µM (active)
O=C(NNS(=O)(=O)c1ccc(F)cc1)c1cc2ccccc2cc1O	inactive
O=C1CSC(=S)N1c1ccc(O)cc1	inactive
CC(=O)Nc1nc(C)c(-c2csc(Nc3ccc(O)cc3)n2)s1	inactive
O=c1[nH]c(/C=C\c2ccccc2F)nc(O)c1[N+](=O)[O-]	inactive
COc1cc2c(ccc3cc(OC)c(OC)c(O)c32)cc1O	inactive
CN1CC(=O)N(CC(=O)Nc2ccc(SC(F)F)cc2)C1=O	inactive
COc1ccc(N2CCC(CNC(=O)Nc3ccc(OC)cc3OC)C2)cc1 (stereo unspecified)	inactive

Structure (SMILES)	AC50
CCn1c(-c2cc(OC)c(OC)c(OC)c2)n[nH]c1=S	inactive
COc1c(F)c(F)c(C(=O)O)c(Nc2ccc(C)cc2C)c1F	inactive
COc1ccccc1N1CCN(S(=O)(=O)c2cccc(F)c2)CC1	inactive
Cc1ccc(S(=O)(=O)N2CCN=C2SCc2cccnc2)cc1	inactive
CCCn1cnc2cc(NCc3ccccc3O)ccc21	inactive
CCN(CC)c1ccc(NS(=O)(=O)c2ccc(OC)cc2)cc1	inactive
CC(=O)N1CC[n+]2c(-c3ccc(Cl)cc3)csc21	inactive
O=C(Nc1ccccc1N1CCCC1)c1ccccc1F	inactive
N#CC1=C(N)n2c(s/c(=C\c3cccs3)c2=O)=C(C#N)C1c1cccs1 (stereo unspecified)	inactive
COc1cc(/C=N/N=C2/NC(=O)C(c3ccccc3)S2)ccc1O (stereo unspecified)	inactive
CSc1nc(O)c(Nc2cccc(Cl)c2)c(=O)[nH]1	inactive
Cc1ccc(N2CCN(C(=O)CNS(=O)(=O)c3ccc(Br)s3)CC2C)cc1 (stereo unspecified)	inactive
Cc1ccc(C2SCC(=O)N2c2ccccc2)cc1 (stereo unspecified)	inactive
C=CCn1c(C(C)NC(=O)c2cccc(C)c2)n[nH]c1=S (stereo unspecified)	inactive
CCN(CC)c1ccc(NC(=O)CN2CCN(c3ccc(F)cc3)CC2)cc1	inactive
O=c1oc2ccccc2cc1-c1ccc(O)cc1	inactive
Cc1cccc(N/N=C/c2ccc(O)c(O)c2O)c1	inactive
Oc1ccccc1N1CCN(c2nnnn2-c2ccccc2)CC1	inactive
CCc1[nH]nc(C(=O)N2CCCC(Nc3ccc(C(C)C)cc3)C2)c1C (stereo unspecified)	inactive
O=C1CCCN1CCCNc1ncnc2c1[nH]c1ccc(Cl)cc12	inactive
Oc1ccc(NCc2cccs2)cc1	inactive
O=C(Cc1ccc(Cl)cc1)N1CCN(c2ccccc2)CC1	inactive
Cc1occc1C(=O)N1CCCC(Nc2ccc(C(C)C)cc2)C1 (stereo unspecified)	inactive
Cc1c(/C=N\NC(=O)c2ccc(F)cc2)cnn1C	inactive
Cc1ccc(NNC(=O)c2ccno2)cc1C	0.635 µM (active)

Structure (SMILES)	AC50
O=C(Nc1ccc2snnc2c1)N1CCN(c2ccccc2)CC1	inactive
O=C(CNc1ccc2ccccc2c1)NNC1=NCCC1	inactive
Cc1cc(C)n2cc(CSc3nc4ccccc4[nH]3)nc2n1	inactive
Cc1cc(C)nc(NNC(=O)c2ccccc2O)n1	inactive
Nc1ncc(Br)cc1S(=O)(=O)NCCC(=O)N1CCN(c2ccccc2)CC1	inactive
Cc1c(Cl)cccc1-n1c(-c2cccnc2)n[nH]c1=S	inactive
COc1ccc(-c2cn[nH]c2-c2ccc(OC)cc2O)cc1	inactive
S=c1nccc(-c2cccs2)[nH]1	3.95 µM (active)
COc1ccc(N2C(=O)CSC2c2ccncc2)cc1 (stereo unspecified)	inactive
CC1CC/C(=N/Nc2ccccc2)C(=O)N1 (stereo unspecified)	inactive
O=c1cc(-c2cccc([N+](=O)[O-])c2)[nH][nH]1	inactive
Cc1cc(C)nc(Sc2c(C)nn(-c3ccccc3)c2C)n1	inactive
C/C(=N\NC(=O)c1csc2ccccc12)c1ccc(O)cc1	inactive
CC(=O)Oc1ccc(-c2cccc(C(=O)N(C)c3ccc(O)cc3)c2)cc1	inactive
O=C(CC(=O)N/N=C/c1ccc(O)cc1)N/N=C/c1ccc(O)cc1	2.72 µM (active)
O=C(Nc1ccc(Cl)c(Cl)c1)Nc1ccccc1C(=O)O	inactive
CC(=O)N1CCN(c2ccc(NCc3cccc4ccccc34)cc2)CC1	inactive
CCCCN(C)S(=O)(=O)c1ccc(C(=O)Nc2nnc(-c3ccco3)o2)cc1	inactive
COc1ccc(O)c(-c2cc(-c3ccccc3[N+](=O)[O-])[nH]n2)c1	inactive
O=c1ccsn1Cc1ccccc1	inactive
S=c1[nH]nc(C2CCCCC2)n1/N=C/c1ccccn1	inactive
